From PubChem BioAssay (EPA / NIEHS)
Activity calls are given as the source filed them. The calls were made as follows: active = hit-call score of the fitted dose curve at least 0.9, where 1 is the maximum; inactive = score below 0.9.

Columns and labels:
[1] = BSK_CASM3C_SRB: Viability Assessment in the BioMAP Diversity Plus: CASM3C Assay (AID 2283050); details: primary human coronary artery smooth muscle cells;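 also: total protein by SRB staining as cytotoxicity measure in parallel cultures; cells exposed to compound for 24 h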
[2] = read-out: Thrombomodulin, THBD (gene 7056); assay: BSK_CASM3C_Thrombomodulin: BioMAP Diversity Plus: CASM3C Assay for Thrombomodulin Biomarker Activity (AID 2283051); details: primary human coronary artery smooth muscle cells; actives raise or lower the signal;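 also: thrombomodulin protein level measured by ELISA 24 h after dosing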
[3] = read-out: Tissue Factor, F3 (gene 2152); assay: BSK_CASM3C_TissueFactor: BioMAP Diversity Plus: CASM3C Assay for Tissue Factor Biomarker Activity (AID 2283052); details: primary human coronary artery smooth muscle cells; actives raise or lower the signal;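 also: cell surface tissue factor protein level read by ELISA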
[4] = read-out: Urokinase-type plasminogen activator receptor (uPAR), PLAUR (gene 5329); assay: BSK_CASM3C_uPAR: BioMAP Diversity Plus: CASM3C Assay for Urokinase-type plasminogen activator receptor (uPAR) Biomarker Activity (AID 2283054); details: primary human coronary artery smooth muscle cells; actives raise or lower the signal;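 also: cell-surface uPAR protein level quantified by ELISA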
[5] = read-out: Vascular cell adhesion molecule 1 (VCAM1), VCAM1 (gene 7412); assay: BSK_CASM3C_VCAM1: BioMAP Diversity Plus: CASM3C Assay for Vascular cell adhesion molecule 1 (VCAM1) Biomarker Activity (AID 2283055); details: primary human coronary artery smooth muscle cells; actives raise or lower the signal;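 also: VCAM-1 protein level quantified by ELISA on the cells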
[6] = read-out: Collagen III, COL3A1 (gene 1281); assay: BSK_hDFCGF_CollagenIII: BioMAP Diversity Plus: hDFCGF Assay for Collagen III Biomarker Activity (AID 2283056); details: primary human foreskin fibroblasts; actives raise or lower the signal
Summary of the method: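 ELISA readout of Collagen III in human dermal (foreskin) fibroblasts, taken 24 h post-treatment. Gain or loss relative to DMSO vehicle fitted in both directions.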

[7] = read-out: Epidermal growth factor receptor (EGFR), EGFR (gene 1956); assay: BSK_hDFCGF_EGFR: BioMAP Diversity Plus: hDFCGF Assay for Epidermal growth factor receptor (EGFR) Biomarker Activity (AID 2283057); details: primary human foreskin fibroblasts; actives raise or lower the signal
Summary of the method: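 Cell-based multiplexed assay in primary human foreskin fibroblasts. EGFR is read by ELISA 24 h after treatment and compared with DMSO controls.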

[8] = read-out: Interleukin-8 (IL8), CXCL8 (gene 3576); assay: BSK_hDFCGF_IL8: BioMAP Diversity Plus: hDFCGF Assay for Interleukin-8 (IL8) Biomarker Activity (AID 2283058); details: primary human foreskin fibroblasts; actives raise or lower the signal
Summary of the method: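 IL-8 levels read by ELISA at 24 hours after dosing human skin fibroblast cultures. Parallel SRB staining assessed overt cytotoxicity, and gain or loss of signal was fitted against DMSO control.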

[9] = BSK_hDFCGF_Proliferation: Cell Proliferation Assessment in the BioMAP Diversity Plus: hDFCGF Assay (AID 2283059); details: primary human foreskin fibroblasts;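 also: curves fitted for both rise and fall of signal versus DMSO baseline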
Summary of the method: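 This proliferation readout used SRB total-protein staining of human foreskin fibroblasts […], normalized to DMSO with bidirectional curve fitting.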

[10] = read-out: Macrophage colony-stimulating factor (MCSF), CSF1 (gene 1435); assay: BSK_hDFCGF_MCSF: BioMAP Diversity Plus: hDFCGF Assay for Macrophage colony-stimulating factor (MCSF) Biomarker Activity (AID 2283060); details: primary human foreskin fibroblasts; actives raise or lower the signal
Summary of the method: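 M-CSF levels read by ELISA at 24 h post-dosing in human skin fibroblasts. Parallel cultures stained with SRB assessed cytotoxicity at the same time point; response fitted in both directions against the DMSO baseline.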

[11] = BSK_hDFCGF_SRB: Viability Assessment in the BioMAP Diversity Plus: hDFCGF Assay (AID 2283061); details: primary human foreskin fibroblasts;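 also: cells exposed to compound for 24 h before the read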
Summary of the method: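 Viability was read as total protein: after 10% TCA fixation, wells were stained with 0.1% sulforhodamine B and read at 560 nm. Primary human foreskin fibroblasts were dosed for 24 h, with bidirectional fitting versus DMSO.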

[12] = read-out: TIMP metallopeptidase inhibitor 1 (TIMP1), TIMP1 (gene 7076); assay: BSK_hDFCGF_TIMP1: BioMAP Diversity Plus: hDFCGF Assay for TIMP metallopeptidase inhibitor 1 (TIMP1) Biomarker Activity (AID 2283062); details: primary human foreskin fibroblasts; actives raise or lower the signal
Summary of the method: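 TIMP-1 measured by ELISA 24 h after chemical dosing of primary human skin fibroblasts, with gain or loss fitted relative to DMSO. Parallel SRB staining (560 nm) monitored overt cytotoxicity.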

[13] = read-out: Monokine induced gamma interferon (MIG), CXCL9 (gene 4283); assay: BSK_hDFCGF_MIG: BioMAP Diversity Plus: hDFCGF Assay for Monokine induced gamma interferon (MIG) Biomarker Activity (AID 2283063); details: primary human foreskin fibroblasts; actives raise or lower the signal
Summary of the method: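 Human primary foreskin fibroblasts in the hDFCGF system, exposed to test chemical for 24 h; MIG measured by ELISA. Bidirectional curve fitting against DMSO negative control as activity baseline.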

[14] = read-out: Matrix Metallopeptidase 1 (MMP1), MMP1 (gene 4312); assay: BSK_hDFCGF_MMP1: BioMAP Diversity Plus: hDFCGF Assay for Matrix Metallopeptidase 1 (MMP1) Biomarker Activity (AID 2283064); details: primary human foreskin fibroblasts; actives raise or lower the signal
Summary of the method: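 ELISA read-out of MMP1 from human foreskin fibroblasts (primary skin cells), 24 h post-dose. Gain or loss of signal was fitted bidirectionally versus DMSO negative control; cytotoxicity was checked by SRB in parallel cultures.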

[15] = read-out: Vascular cell adhesion molecule 1 (VCAM1), VCAM1 (gene 7412); assay: BSK_hDFCGF_VCAM1: BioMAP Diversity Plus: hDFCGF Assay for Vascular cell adhesion molecule 1 (VCAM1) Biomarker Activity (AID 2283065); details: primary human foreskin fibroblasts; actives raise or lower the signal;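 as to AC50: VCAM-1 protein level quantified by ELISA after 24 h chemical exposure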
Summary of the method: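 ELISA readout of VCAM-1 on human dermal fibroblast primary cultures, 24 h after chemical exposure. Gain or loss of signal fitted in both directions against DMSO baseline.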

[16] = read-out: Plasminogen activator inhibitor-1 (PAI1), SERPINE1 (gene 5054); assay: BSK_hDFCGF_PAI1: BioMAP Diversity Plus: hDFCGF Assay for Plasminogen activator inhibitor-1 (PAI1) Biomarker Activity (AID 2283066); details: primary human foreskin fibroblasts; actives raise or lower the signal
Summary of the method: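 Human skin fibroblast cultures receive chemical for 24 h before PAI-1 is measured by ELISA; signal changes are fitted bidirectionally against DMSO-treated wells.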

[17] = read-out: Intercellular Adhesion Molecule 1 (ICAM1), ICAM1 (gene 3383); assay: BSK_KF3CT_ICAM1: BioMAP Diversity Plus: KF3CT Assay for Intercellular Adhesion Molecule 1 (ICAM1) Biomarker Activity (AID 2283067); details: primary human keratinocytes with fibroblasts; actives raise or lower the signal
Summary of the method: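 Cell-surface ICAM-1 was measured by ELISA 24 h after dosing primary human skin keratinocytes co-cultured with fibroblasts. Parallel SRB staining tracked overt cytotoxicity. Gain or loss of signal was fitted relative to DMSO.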

[18] = BSK_KF3CT_SRB: Viability Assessment in the BioMAP Diversity Plus: KF3CT Assay (AID 2283069); details: primary human keratinocytes with fibroblasts;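 also: total protein by sulforhodamine B staining as a cytotoxicity measure; read 24 h after compound addition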
Summary of the method: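 SRB read-out at 560 nm (0.1% stain, TCA-fixed cells) gauges overt cytotoxicity in a human skin keratinocyte–fibroblast co-culture 24 h post-dosing. Signal change was fitted bidirectionally relative to DMSO control.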

[19] = read-out: Interferon-gamma inducible Protein 10 (IP10), CXCL10 (gene 3627); assay: BSK_KF3CT_IP10: BioMAP Diversity Plus: KF3CT Assay for Interferon-gamma inducible Protein 10 (IP10) Biomarker Activity (AID 2283068); details: primary human keratinocytes with fibroblasts; actives raise or lower the signal
Summary of the method: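 Signal is secreted/surface IP-10 by ELISA in a human primary skin co-culture of keratinocytes and foreskin fibroblasts, taken 24 h post-dosing; DMSO served as negative control.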

Measured: AC50

O=S(=O)(O)C(F)(F)C(F)(F)C(F)(F)C(F)(F)C(F)(F)C(F)(F)F
not listed: [19]
inactive: all other assays above

COS(=O)(=O)OC
not listed: [19]
inactive: all other assays above

CCNc1nc(NC(C)C)nc(SC)n1
not listed: [19]
inactive: all other assays above

CC1=C2C[C@H]3[C@@H](CC=C4C[C@@H](O)CC[C@@]43C)[C@@H]2CC[C@]12O[C@@H]1C[C@H](C)CN[C@H]1[C@H]2C
not listed: [19]
inactive: all other assays above

ClC1=C(Cl)[C@]2(Cl)[C@@H]3[C@H]4C[C@H]([C@@H]5O[C@H]45)[C@@H]3[C@@]1(Cl)C2(Cl)Cl
active: [3] 7.07 µM | [9] 6.6 µM
not listed: [16] | [19]
inactive: all other assays above

CC(C)(c1ccccc1)c1ccc(O)cc1
active: [1] 29.5 µM | [2] 20 µM | [5] 28.6 µM | [6] 32.2 µM | [8] 30.8 µM | [9] 29.3 µM | [10] 30.7 µM | [11] 33.8 µM | [12] 32 µM | [13] 39 µM | [14] 32.8 µM | [15] 34.7 µM | [16] 32.2 µM | [17] 36.9 µM | [18] 33.1 µM
inactive: [3] | [4] | [7]

CC(C)C(=O)OCC(C)(C)C(OC(=O)C(C)C)C(C)C (configuration not stated)
active: [9] 34.4 µM
inactive: all other assays above

CCC(C)c1cc([N+](=O)[O-])cc([N+](=O)[O-])c1O (configuration not stated)
active: [1] 30.2 µM | [4] 31.3 µM | [9] 3.85 µM | [10] 4.2 µM | [11] 7.45 µM | [16] 12 µM
not listed: [19]
inactive: all other assays above

CC(c1ccc(O)cc1)(c1ccc(O)cc1)c1ccc(O)cc1
active: [1] 4.79 µM | [4] 6.77 µM | [5] 5.31 µM | [6] 3.78 µM | [8] 36.6 µM | [9] 23.6 µM | [10] 16.5 µM | [11] 29.2 µM | [13] 23.8 µM | [14] 39.2 µM | [15] 8.14 µM | [16] 20.5 µM | [17] 20 µM | [19] 22.3 µM | [18] 29.9 µM
inactive: [2] | [3] | [7] | [12]

CC(C)(O)C(=O)Nc1ccc([N+](=O)[O-])c(C(F)(F)F)c1
inactive: all assays above

Oc1ccc(C(c2ccc(O)cc2)(C(F)(F)F)C(F)(F)F)cc1
inactive: [3] | [4] | [7]
active: [1] 27.9 µM | [2] 29.2 µM | [5] 31 µM | [6] 13.1 µM | [8] 30.6 µM | [9] 12.4 µM | [10] 14.8 µM | [11] 13.7 µM | [12] 15.8 µM | [15] 7.41 µM | [16] 12.8 µM | [17] 37.7 µM | [19] 17.3 µM | [18] 24.1 µM

ClC1=C(Cl)[C@]2(Cl)[C@@H]3[C@@H]4C[C@@H]([C@H]5O[C@@H]45)[C@@H]3[C@@]1(Cl)C2(Cl)Cl
active: [9] 8.97 µM
not listed: [19]
inactive: all other assays above
